Compounds with a hit are over-represented: about 7.9% of the library has one in this group of screens.
LASV entry inh: blocks Lassa virus binding to or entry into cells; Potency, µM (titrated, usually from 37.9 µM), without a hit: top-dose activity change, negative = inhibition, hits mostly inhibitors; Lassa virus pseudotype entry inhibition, cell reporter; 1.2% of 300,000 active; AID 540256; calls by dose curve; tested in HEK293 cells; note: potency is the fitted concentration of half-maximal effect; nearly all actives have a fitted effect of over 50% in size
HCV inh: HCV inhibition | Potency, µM (titrated, usually from 41.8 µM), for the others: at the highest dose activity change, negative = inhibition, actives largely listed as inhibitors | Huh7.5.1 HCVcc-Cre infection, luciferase reporter, 44 h | AID 651820 | 3.4% of 340,000 active; active = well fitted inhibition curve with a large enough effect; inconclusive = small, poorly fitted or top-dose-only effect, or another doubt; inactive = no such curve, though single readings can be large or run the other way; note: potency is the fitted concentration of half-maximal effect
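After 44 h co-culture of compound, cells and HCVcc-Cre (~0.5 moi), substrate is added for 15 min at room temperature and luciferase measured over 15 sec. Cells were seeded at 1,000/well and pre-cultured 4 h.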
FMDV inh: blocks foot and mouth disease virus; FMDV antiviral cell-based qHTS; Potency, µM (series often up to 57.9 µM), for the others: top-dose activity change, negative = inhibition, most hits filed as inhibitors; 1.2% of 410,000 active; calls by dose curve; tested in HEK293T cells; note: read-out not given here; potency is the fitted concentration of half-maximal effect; nearly all actives have a fitted effect of over 45% in size
Marburg entry inh: blocks Marburg virus binding to or entry into cells; 1.8% of 300,000 active; Marburg virus pseudotyped entry inhibition, cell reporter; Potency, µM (highest dose often 37.8 µM), for inactives: top-dose activity change, negative = inhibition, usual class: inhibitors; AID 540276; calls by dose curve; tested in HEK293 cells; note: potency is the fitted concentration of half-maximal effect
HCMV antiviral: blocks human cytomegalovirus replication; HFF cells, HCMV-luciferase reporter, 72 h; active compounds read low; activity change, negative = inhibition, % at 57.5 µM; 4.5% of 410,000 active; in the data active = activity change below about -60%; inconclusive = no clear call, values can overlap the other calls; inactive = above about -39%
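Two-dose cell screen: HFF monolayers treated with compounds and infected with luciferase-expressing HCMV at 1 PFU/cell, 72 h at 37C, then lysed for luciferase measurement.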
Starred values were filed as active, the others as inactive; ? = inconclusive; . = not tested or not shown; + = active, no number; [ ] = remark or other dose. % is set by controls: 0 for no effect and ±100 for the full control effect.

SMILES	LASV entry inh	HCV inh	FMDV inh	Marburg entry inh	HCMV antiviral
CCCS(=O)(=O)NC(=O)C1(C)CCCN(C(=O)c2cc(C)n(C(C)(C)C)n2)C1 (stereo not drawn)	.	.	5%	.	-64*
Cc1ccc(NC(=O)c2ccc(-c3nn(C)c(=O)c4ccccc34)cc2)c(C)c1	0%	?	-16%	-4%	18
COc1ccc(OCCN2CCC(C(=O)NC(c3ccc(Cl)cc3)c3ncccc3C)CC2)cc1 (stereo not drawn)	.	.	-3%	.	.
CCn1cc(-c2cc(C(=O)O)c3ccccc3n2)cn1	?	10%	?	-31%[46.1 µM]	4
CC(=O)N1CCC2(CC1)C/C(=N\NC(=S)Nc1ccccc1C)c1cc(O)ccc1O2	.	?	-13%	.	-5
O=[N+]([O-])c1ccc(Cl)c([N+](=O)[O-])c1	.	?	?	.	-74*
CC(C)OC(=O)c1ccc(Cn2nnc3sc4c(c3c2=O)CCCC4)cc1	6%[46.1 µM]	.	-11%	?	-10
Cc1c(C(=O)O)sc2nc(/C=C/c3cccc(O)c3)[nH]c(=O)c12	?	1%	2%	-15%[46.1 µM]	-9
COc1cccc(CNC(=O)C2CCN(Cc3cc4ccccc4n3Cc3ccc(C)cc3)CC2)c1	?	.	-27%	.	10
Cc1nn(-c2ccccc2)c(Cl)c1C(=O)NC1CCCCC1	-13%	0%	10%	-2%[46.1 µM]	9
CSc1nnc(-c2cccc(NC(=S)NN)c2)o1	.	-14%	4%	.	-66*
N=c1sccn1CC(=O)Nc1ccc(S(=O)(=O)N2CCOCC2)cc1	-6%	7%	-2%	0%	-63*
O=C1c2cccc(OCC(=O)N3CCCc4ccccc43)c2CCN1Cc1cccnc1	?	?	28µM*	?	-61*
COc1ccc([N+](=O)[O-])cc1NCc1ccccc1C	?	-68%	.	-9%	-33
CCSc1ccccc1C(=O)NCCc1ccccc1	.	-4%	4%	.	-8
CCOC(=O)c1sc(NC(=O)c2c(C)nn(Cc3ccccc3)c2C)cc1C	-12%	18µM*	-24%	?	-36
Cn1c(-c2ccccc2)c(C(=O)CCl)c2ccccc21	-27%	5.6µM*	10µM*	?	-101*
Cc1cccc(Oc2ccccc2NC(=O)CN2C(=O)NC3(CCCC3)C2=O)c1	2%	?	-5%	-5%[46.1 µM]	-10
Cc1ccc2c(=O)cc(C(=O)Nc3ccc(S(=O)(=O)N(C)c4ccccc4)cc3)oc2c1C	4%[46.1 µM]	.	-12%	-1%[46.1 µM]	20
CN(Cc1ccc2c(c1)OCO2)C(=O)c1cc(-c2ccccc2)c(N2CCOCC2)s1	.	10µM*	-15%	.	0
CC(C)Sc1ncc(Cl)c(C(=O)N(Cc2ccc(F)cc2)C2CCS(=O)(=O)C2)n1 (stereo not drawn)	-2%[46.1 µM]	.	-26%	13%[46.1 µM]	9
O=C(c1ccccc1)c1ccc(OCC(O)CN2CCN(S(=O)(=O)N3CCCCC3)CC2)cc1 (stereo not drawn)	?	?	14µM*	-20%	-67*
CCN(CC)S(=O)(=O)c1ccc2c(c1)nc(CCC(=O)Nc1ccccc1Cc1ccccc1)n2CC	?	10µM*	-18%	?	?
O=C(NCc1ccco1)c1ccc(C(=O)NCc2ccco2)cc1	1%	18%	0%	-8%	-69*
CSc1oc(-c2ccc(F)cc2)nc1S(=O)(=O)c1ccc(F)cc1	.	-3%	-24%	.	?
SMILES	LASV entry inh	HCV inh	FMDV inh	Marburg entry inh	HCMV antiviral
COc1ccccc1C1C2=C(CC(C)(C)CC2=O)N(CC(=O)O)C2=C1C(=O)CC(C)(C)C2	.	?	5%	.	2
CCCc1nc2oc3c(NCCN4CCOCC4)ncnc3c2c2c1CCCC2	11%	?	-24%	1%	71
c1cc[n+](CCC[n+]2ccccc2)cc1	?	-8%	14%	-1%[46.1 µM]	-102*
COc1cccc(/C=N/NC(=O)c2cc(-c3cccn3C)n[nH]2)c1O	2.2µM*	5µM*	3%	8.9µM*	?
COc1ccc(S(=O)(=O)N2CCc3ccccc32)cc1C(=O)OCc1c(C)noc1C	18µM*	?	-13%	3.5µM*	-1
COc1cc(NC(=O)c2c(C)oc3ncnc(N4CCCCC4)c23)cc(OC)c1	?	.	-9%	.	?
COc1ccc(C2CC(=O)c3cnc(N4CCN(Cc5ccccc5)CC4)nc3C2)cc1 (stereo not drawn)	?	?	22µM*	?	-14
COc1cccc2c(=O)cc(C)n(CC(=O)Nc3ccc(C)c(C)c3)c12	-17%	5µM*	?	?	-17
CCOC(=O)c1nnn(-c2nonc2-n2cccc2)c1CCl	-17%	-4%	14µM*	-8%	?
CCC(CC)c1nn2c(=O)cc(COc3ccc(NC(=O)c4cccc(C)c4)cc3)nc2s1	-13%[46.1 µM]	.	0%	1%[46.1 µM]	16
CCOc1ccc(NC(=O)N2CCC(c3nc4ccccc4[nH]3)CC2)cc1	4%[46.1 µM]	-6%	-15%	?	21
Cc1ncc2c(c1CNS(=O)(=O)N(C)C)CCN(C(=O)c1ccc(-c3ccc(F)cc3)cc1)C2	.	.	-18%	.	.
CCN(Cc1ccccc1)C(=O)CN1C(=O)COc2ccc(S(=O)(=O)N3CCCCCC3)cc21	-21%[46.1 µM]	-11%	-11%	-23%[46.1 µM]	-77*
Cc1c(NC(=O)c2nc3ccccc3n(C)c2=O)cccc1[N+](=O)[O-]	7%[46.1 µM]	.	-3%	7%[46.1 µM]	0
CC1(C)C[C@H]2C=C(C=O)[C@]3(C=O)C[C@]3(C)[C@H]2C1	3.7µM*	3.2µM*	25µM*	?	9
O=[N+]([O-])c1cc(Cl)c(Cl)cc1Cl	.	3%	-16%	.	29
O=C(/C=N/O)Nc1ccc2sc3ccccc3c2c1	9%	13µM*	27%	10%[46.1 µM]	-28
CNC(=O)c1cccc(-n2c(C)nc3cccnc32)c1C	11%[46.1 µM]	.	-3%	.	+
C[C@@H]1O[C@@H](O[C@H]2C[C@@H](O)[C@]3(CO)[C@@H]4C(CC[C@]3(O)C2)[C@@]2(O)CC[C@H](C3COC(=O)C3)[C@@]2(C)C[C@H]4O)[C@H](O)[C@H](O)[C@H]1O (stereo partly drawn)	.	?	?	0.82µM*	-99*
Cn1c(=O)c2c(ncn2CC(=O)Nc2ccccc2Sc2ccccc2)n(C)c1=O	-9%	-9%	.	?	-76*
CCOC(=O)C(C(=O)OCC)C1OC(=O)c2cc3c(cc21)C(=O)OC3C(C(=O)OCC)C(=O)OCC (stereo not drawn)	?	11%	?	?	-12
COc1cc2c[n+](C)c3c4ccccc4ccc3c2cc1OC	26%	1%	8%	-6%	-82*
CC(=O)c1ccc(C(=O)Nc2sc3c(c2C(N)=O)CCN(Cc2ccccc2)C3)cc1	.	.	.	.	-74*
CN1C[C@H](CNC(=O)OCc2ccccc2)C[C@@H]2c3cccc4c3c(cn4C)C[C@H]21	23µM*	?	-17%	5.6µM*	54
Cc1ccc(OCC(=O)Nc2ccc3c(c2)nc(CCN2CCC(C)CC2)n3C)cc1	?	13µM*	-11%	?	-70*
COc1ccccc1CNC(=O)CCNS(=O)(=O)c1ccc2c(c1)CCCC(=O)N2	18%[46.1 µM]	.	-24%	.	8
CNC[C@H](CC1CCCCC1)NC[C@H](CO)NCCc1cccc(C(F)(F)F)c1	.	?	-16%	.	-100*
